Many of the other results were omitted from the sample, so the strongest signals are more common in it than they were.
What was measured:
Test in all cases: glycan array binding signal (z-score within array); higher = stronger binding
Details in all cases: glycan notation: IUPAC condensed, linker removed
[1] = biological target: Gal(b1-6)Gal
Outline: (§1)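 Arrays were curated from the Consortium for Functional Glycomics database, 3228 in total, and kept only where the protein sequence was available. Binding is expressed as a within-array Z-score. This score was averaged across arrays of the same protein sequence at different concentrations or buffers and across linkers, and negative values can be read as non-binding.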

[2] = biological target: Gal6S(b1-4)Glc6S
Outline: as §1

[3] = biological target: GalNAc(b1-3)GalNAc
Outline: as §1

[4] = biological target: GalNAc(b1-4)GlcNAc
Outline: as §1

[5] = biological target: GalNAc(b1-6)GalNAc
Outline: as §1

[6] = biological target: GalNAc3S(b1-4)GlcNAc
Outline: as §1

[7] = biological target: Glc(b1-6)Glc
Outline: as §1

[8] = biological target: GlcA(b1-3)GlcNAc
Outline: as §1

[9] = biological target: GlcNAc(b1-3)Gal
Outline: as §1

[10] = biological target: GlcNAc(b1-3)Gal(b1-4)Glc
Outline: as §1

[11] = biological target: GlcNAc(b1-3)Gal(b1-4)GlcNAc(b1-3)Gal(b1-4)GlcNAc(b1-2)Man(a1-3)[GlcNAc(b1-3)Gal(b1-4)GlcNAc(b1-3)Gal(b1-4)GlcNAc(b1-2)Man(a1-6)]Man(b1-4)GlcNAc(b1-4)GlcNAc
Outline: as §1

[12] = biological target: GlcNAc(b1-3)[GlcNAc(b1-4)][GlcNAc(b1-6)]GlcNAc
Outline: as §1

[13] = biological target: Man(a1-2)Man(a1-6)[Man(a1-3)]Man(a1-6)[Man(a1-2)Man(a1-2)Man(a1-3)]Man
Outline: as §1

[14] = biological target: Man(a1-2)Man(a1-6)[Man(a1-3)]Man(a1-6)[Man(a1-2)Man(a1-2)Man(a1-3)]Man(b1-4)GlcNAc(b1-4)GlcNAc
Outline: as §1

[15] = biological target: Neu5Ac(a2-3)Gal
Outline: as §1

[16] = biological target: Neu5Ac(a2-3)Gal(b1-3)GalNAc(b1-3)Gal(a1-4)Gal(b1-4)Glc
Outline: as §1

[17] = biological target: Neu5Ac(a2-3)Gal(b1-3)GlcNAc(b1-2)Man(a1-3)[GlcNAc(b1-4)][Neu5Ac(a2-3)Gal(b1-3)GlcNAc(b1-2)Man(a1-6)]Man(b1-4)GlcNAc(b1-4)GlcNAc
Outline: as §1

[18] = biological target: Neu5Ac(a2-3)Gal(b1-4)GlcNAc(b1-2)Man(a1-3)[Neu5Ac(a2-3)Gal(b1-4)GlcNAc(b1-2)Man(a1-6)]Man(b1-4)GlcNAc(b1-4)GlcNAc
Outline: as §1

[19] = biological target: Neu5Ac(a2-3)Gal(b1-4)GlcNAc(b1-2)Man(a1-3)[Neu5Ac(a2-3)Gal(b1-4)GlcNAc(b1-2)Man(a1-6)]Man(b1-4)GlcNAc(b1-4)[Fuc(a1-6)]GlcNAc
Outline: as §1

[20] = biological target: Neu5Ac(a2-3)Gal(b1-4)GlcNAc(b1-3)Gal(b1-4)GlcNAc(b1-3)[Neu5Ac(a2-3)Gal(b1-4)GlcNAc(b1-3)Gal(b1-4)GlcNAc(b1-6)]GalNAc
Outline: as §1

[21] = biological target: Neu5Ac(a2-3)Gal(b1-4)GlcNAc(b1-3)Gal(b1-4)GlcNAc(b1-6)[Gal(b1-3)]GalNAc
Outline: as §1

[22] = biological target: Neu5Ac(a2-3)Gal(b1-4)[Fuc(a1-3)]GlcNAc(b1-6)[Gal(b1-3)]GalNAc
Outline: as §1

[23] = biological target: Neu5Ac(a2-3)Gal6S(b1-4)GlcNAc
Outline: as §1

[24] = biological target: Neu5Ac(a2-3)[GalNAc(b1-4)]Gal(b1-4)GlcNAc
Outline: as §1

[25] = biological target: Neu5Ac(a2-6)Gal(b1-4)GlcNAc(b1-2)Man(a1-3)[GlcNAc(b1-2)Man(a1-6)]Man(b1-4)GlcNAc(b1-4)GlcNAc
Outline: as §1

[26] = biological target: Neu5Ac(a2-6)Gal(b1-4)GlcNAc(b1-3)Gal(b1-4)GlcNAc(b1-3)Gal(b1-4)GlcNAc
Outline: as §1

[27] = biological target: Neu5Ac(a2-6)Gal(b1-4)GlcNAc(b1-3)Gal(b1-4)GlcNAc(b1-3)[Neu5Ac(a2-6)Gal(b1-4)GlcNAc(b1-3)Gal(b1-4)GlcNAc(b1-6)]GalNAc
Outline: as §1

[28] = biological target: Neu5Ac(a2-6)Gal(b1-4)GlcNAc6S
Outline: as §1

[29] = biological target: Neu5Ac(a2-6)GalNAc(b1-4)GlcNAc
Outline: as §1

[30] = biological target: Neu5Ac(a2-6)GalNAc(b1-4)GlcNAc6S
Outline: as §1

[31] = biological target: Neu5Ac(a2-8)Neu5Gc(a2-3)Gal(b1-4)GlcNAc
Outline: as §1

B1: Clec12b (Mus musculus), Q149M0 (protein)
chain: MSDEVTYATLMLQDSARVRGNQDGNNLRKEGHPAQSSLWRGAALSLMTLCLVLVTGLVTLATMFLQVSNDINSDSEKLSQLQKSIHPQQDNLSESLNSSRKSLTEESLQSQISALLERQEQMATKLCKEFLIHASDHKCNPCPKTWQWYGNSCYYFSINEEKSWSDSRKDCIDKNATLVKIDSTEERDLLQSQLSLTFSFFWLGLSWNSSGRNWLWEDGSFPPPTLFSDKELASFNGSRDCAYFERGNIYASRCSAEIPWICEKTASLVKTEDLD
glycan array binding signal (z-score) [1]: -0.5
glycan array binding signal (z-score) [2]: 1.24
glycan array binding signal (z-score) [3]: -0.125
glycan array binding signal (z-score) [4]: 0.301
glycan array binding signal (z-score) [5]: 1.14
glycan array binding signal (z-score) [6]: -0.691
glycan array binding signal (z-score) [7]: -0.441
glycan array binding signal (z-score) [8]: -0.05
glycan array binding signal (z-score) [9]: -0.39
glycan array binding signal (z-score) [10]: 2.54
glycan array binding signal (z-score) [11]: -0.27
glycan array binding signal (z-score) [12]: -0.245
glycan array binding signal (z-score) [13]: -0.526
glycan array binding signal (z-score) [14]: -0.428
glycan array binding signal (z-score) [15]: -0.719
glycan array binding signal (z-score) [16]: -0.593
glycan array binding signal (z-score) [17]: -0.101
glycan array binding signal (z-score) [18]: -0.716
glycan array binding signal (z-score) [19]: 11.9
glycan array binding signal (z-score) [20]: -0.513
glycan array binding signal (z-score) [21]: -0.721
glycan array binding signal (z-score) [22]: 2.54
glycan array binding signal (z-score) [23]: -0.451
glycan array binding signal (z-score) [24]: -0.538
glycan array binding signal (z-score) [25]: -0.701
glycan array binding signal (z-score) [26]: -0.719
glycan array binding signal (z-score) [27]: -0.419
glycan array binding signal (z-score) [28]: 0.459
glycan array binding signal (z-score) [29]: -0.692
glycan array binding signal (z-score) [30]: -0.524
glycan array binding signal (z-score) [31]: -0.719

From the supplement of paper PMC8728848
